This test concerns the target Polyadenylate-binding protein 1 (Homo sapiens) (UniProt P11940). Put plainly: blockers of PABP interaction with poly(A) – biochemical, fluorescence polarization, uHTS, primary screen (AID 2014).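 Note: calls also rest on retests at 20 µM and on dose response follow-up.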 As to conditions: PABP-poly(A) RNA binding, stronger effect = higher value. On the technique in general: Polarisation of emitted light reports the rotation of a fluorescent probe.

Screen size: about 290,000 compounds; about 3,000 (1%) were called active. The rule behind the calls is not given here. The entries come from a sample that favours actives as a whole.

For 58 compounds, inhibition results are on record in PubChem BioAssay AID2014 (Sanford-Burnham Center for Chemical Genomics, 2009).

Broadly, the inhibition is the relative decrease from the control value, in per cent.

Chain of Polyadenylate-binding protein 1 (Homo sapiens) (P11940 whole entry, looked up): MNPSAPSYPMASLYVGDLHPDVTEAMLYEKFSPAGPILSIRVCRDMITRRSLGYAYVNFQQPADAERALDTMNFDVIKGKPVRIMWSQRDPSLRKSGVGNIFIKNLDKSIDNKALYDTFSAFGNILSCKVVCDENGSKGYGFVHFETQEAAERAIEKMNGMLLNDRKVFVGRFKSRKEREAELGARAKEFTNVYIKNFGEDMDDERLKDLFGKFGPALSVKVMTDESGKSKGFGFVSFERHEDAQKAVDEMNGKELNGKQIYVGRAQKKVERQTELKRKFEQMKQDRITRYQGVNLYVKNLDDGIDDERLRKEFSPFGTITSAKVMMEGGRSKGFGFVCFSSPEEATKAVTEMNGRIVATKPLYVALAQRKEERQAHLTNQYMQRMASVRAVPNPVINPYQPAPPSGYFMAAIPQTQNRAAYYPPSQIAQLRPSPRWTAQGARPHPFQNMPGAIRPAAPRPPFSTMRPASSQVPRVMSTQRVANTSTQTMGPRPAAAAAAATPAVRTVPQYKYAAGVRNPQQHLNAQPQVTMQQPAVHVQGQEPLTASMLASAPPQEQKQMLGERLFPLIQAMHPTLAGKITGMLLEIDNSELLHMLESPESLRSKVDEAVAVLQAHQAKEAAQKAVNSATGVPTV

With `COc1ccccc1NC(=O)Nc1nnc(Cc2ccc(F)cc2)s1`, the inhibition (at 35 µM) is -15% (inactive).

As to `O=C(COC(=O)C12CC3CC(CC(C3)C1)C2)NCc1ccco1`, the inhibition is, setting by setting: (at 35 µM) 26% (active); (confirmation repeats, at 20 µM) 62.4%. Take `CCOc1ccc(-n2cnnn2)cc1S(=O)(=O)N1CCC(C)CC1C` (stereo unspecified): the inhibition is 74.4% (active) (at 35 µM) and 87.6% (confirmation repeats, at 20 µM). On to `O=C(COc1ccc(Cl)cc1)Nc1ccccc1CO`, for which, for the setting “at 35 µM”, the inhibition was 4.7% (inactive). In the case of `C/C(=N\Nc1nncc2ccccc12)c1ccc(Cl)c([N+](=O)[O-])c1`, where the note is “at 35 µM”, the inhibition was 2% (inactive). For `COc1ccc(NS(=O)(=O)c2cc(NC(=O)C3CCCCC3)ccc2N2CCOCC2)cc1`, the inhibition is, setting by setting: (at 35 µM) 67.6% (active); (confirmation repeats, at 20 µM) 92.5%.

Take `O=C(Nc1ncc2c(n1)-c1ccccc1OC2)c1ccc(Cl)cc1`: under “at 35 µM”, the inhibition is 4.5% (inactive).

With `O=C(O)c1ccc(OCC2CCCO2)cc1` (stereo unspecified), the inhibition (at 35 µM) was 6.4% (inactive). On the same count and under the same terms, then `COc1ccc([N+](=O)[O-])cc1N(CC(=O)Nc1ccccc1C(=O)N1CCOCC1)S(C)(=O)=O`, with -5.6% (inactive). Turning to `NC(=O)c1c(NC(=O)CSc2nnc(-c3ccco3)n2N)sc2c1CCCC2`, the inhibition is 43.3% (active) (at 35 µM) and 90.6% (confirmation repeats, at 20 µM). Take `COc1ccc(-c2ocnc2C(=O)Nc2ccc3c(c2)CCC3)cc1`: the inhibition (at 35 µM) was 5.3% (inactive). As for `C[C@H]1[C@H]2c3nc4ccccc4n3C[C@H]1ON2C1CCCCC1`, under “at 35 µM”, the inhibition is -0.1% (inactive). Consider `N/C(=N\OS(=O)(=O)c1cccc([N+](=O)[O-])c1)c1ccncc1`, for which the inhibition was -9.3% (active) (at 35 µM) and 74.6% (confirmation repeats, at 20 µM). Turning to `CCc1nnc(NC(=O)/C=C/c2ccc(C)o2)s1`, the inhibition (at 35 µM) is 4.4% (active) and the inhibition (confirmation repeats, at 20 µM) came out at 56.5%. As to `Cc1nn(Cc2ccccc2)c2c1C(c1ccccc1)C(C#N)=C(N)O2` (stereo unspecified), the inhibition (at 35 µM) is 5.6% (inactive). Still for that read-out and setting: then `CN(C(=O)c1ccno1)c1nnc(-c2cccnc2)s1`, with 12% (inactive). For `Cc1cc(C)c2nc(-c3ccco3)cc(C(=O)O)c2c1`, the inhibition (at 35 µM) was 91.2% (active). Consider `O=C(CSc1ccc(-c2ccco2)nn1)Nc1cccc(F)c1`, for which the inhibition (at 35 µM) was -7.4% (inactive). On the same count and under the same terms, then `CC(/C=N/NC(=O)c1ccncc1)=C\c1ccco1`, with 14.8% (inactive); and `CC(=O)c1ccccc1OCc1ccc(C(=O)c2ccccc2)cc1`, with 0.6% (inactive); and `Cn1c(CCc2ccccc2)nnc1SCC(N)=O`, with -5.2% (inactive). `Cn1cccc1/C=C1\SC(=O)N(CC(=O)Nc2ccc(F)cc2)C1=O`: the inhibition (at 35 µM) was 2.5% (inactive).

For the compound `Cc1ccc(C(=O)COC(=O)CCN2C(=O)C3C4CCC(C4)C3C2=O)cc1C` (stereo unspecified), the inhibition (at 35 µM) was -12.4% (inactive). Regarding `COc1ccccc1CN1CC(C(=O)NCCc2cn[nH]c2)CCC1=O` (stereo unspecified), the inhibition (at 35 µM) was 27% (inactive). Turning to `Cc1ccnc2nc(C(=O)Nc3nnc(-c4ccccc4)o3)nn12`, the inhibition (at 35 µM) was -1.8% (active) and the inhibition (confirmation repeats, at 20 µM) came to 82.4%. For `Cc1cc(C)c2nc(NC(=O)C3CCCO3)sc2c1` (stereo unspecified), the inhibition (at 35 µM) was -13.4% (inactive). Regarding `COc1cc([C@H](Cc2ccccc2)NC(C)=O)oc(=O)c1`, the inhibition (at 35 µM) is 76.2% (active). Same read-out and setting: then `Cc1ccc(N2C(=O)C3C4C=CC(CC4)C3C2=O)cc1Cl` (stereo unspecified), with 0.6% (inactive); and `COc1ccc(C2NC(=O)c3ccccc3N2)cc1` (stereo unspecified), with 15.7% (inactive); and `Cc1cccc(OCC(=O)NC2CC(C)(C)NC(C)(C)C2)c1`, with 6.7% (inactive). Still for that read-out and setting: to `CC(C)c1ccc(C(=O)NCCCc2ccccc2)cc1` belongs -0.9% (inactive); to `Cc1ccc(N2NC(=O)/C(=C/C=C/c3ccco3)C2=O)cc1C`, 12.2% (inactive); to `CC(C)(C)OC(=O)NNc1c2ccccc2nc2ccccc12`, -1.9% (inactive). Take `C=CCn1c(=O)c(C(=O)NCc2ccc3c(c2)OCO3)c(O)c2ccccc21`: where the note is “at 35 µM”, the inhibition is -7.7% (inactive). As to `O=C1CN(C(=O)c2cc(F)cc(F)c2)c2ccccc2N1`, the inhibition (at 35 µM) is -2.2% (inactive). For `O=C(CCN1C(=O)[C@@H]2Cc3ccccc3CN2C1=O)NCc1ccccc1`, the inhibition (at 35 µM) is 1.7% (inactive). The same measure, in the same setting: to `CCOc1ccc(N=Cc2c(O)n(-c3cccc(C)n3)c(=O)c3ccccc23)cc1` belongs -1.3% (inactive). On to `Cc1c(-c2cccc(Cl)c2)nc2ccccc2c1C(=O)OCC(=O)N(C)C1CCS(=O)(=O)C1` (stereo unspecified), for which the inhibition (at 35 µM) is 6.7% (inactive). Consider `O=C(CCC1CCN(C(=O)c2cccc(Cl)c2F)CC1)Nc1ccccc1`, for which the inhibition (at 35 µM) was -10.6% (inactive). In the case of `Nc1nc(-c2ccccc2)cc(-c2ccccc2)n1`, where the note is “at 35 µM”, the inhibition is 9.3% (inactive). Same read-out and setting: to `COc1cccc(NC(=O)CSc2nnc(Cc3ccc(OC)c(OC)c3)o2)c1` belongs 14.4% (inactive). As to `Cc1nnc(NC(=O)/C=C/c2ccco2)s1`, the inhibition (at 35 µM) is -3.5% (inactive) and the inhibition (confirmation repeats, at 20 µM) stood at 8.4%. Turning to `Cc1ccc(SCCSc2ncccn2)cc1`, the inhibition (at 35 µM) was 8.3% (inactive).

Turning to `CCOC(=O)c1c(C)[nH]c2c1-c1ccccc1C(=O)C2=O`, for the setting “at 35 µM”, the inhibition was -3.9% (inactive). Same read-out and setting: then `COc1ccc(N2CCN(C(=O)Cn3cnc4sc(C)c(S(=O)(=O)N5CCOCC5)c4c3=O)CC2)cc1`, with -2.8% (inactive); and `CCOC(=O)N1CCN(C(=O)COc2ccc(Br)cc2)CC1`, with -4.7% (inactive); and `Cc1cc(=O)oc(C)c1C(=O)NCc1ccc(F)cc1`, with 28.4% (inactive).

Take `CCOC(=O)/C=c1\s/c(=C\c2ccccc2OC)c(=O)n1CC(=O)N1CCOCC1`: the inhibition (at 35 µM) was 7.9% (inactive).

In the case of `Cc1nnc(N(Cc2ccco2)C(=O)c2ccno2)s1`, for the setting “at 35 µM”, the inhibition was 68.4% (active). Still for that read-out and setting: to `O=C(N/N=C/c1cccc([N+](=O)[O-])c1)c1ccncc1` belongs -0.6% (inactive); to `COc1cc(CC(=O)NCc2cccs2)cc(OC)c1OC`, -5.2% (inactive); to `CCN(CC)c1ccc2cc(C(N)=O)/c(=N\NC(=O)c3ccncc3)oc2c1`, 1.8% (inactive). Still for that read-out and setting: then `CCOCCc1nn2c(=O)cc(CSCC(=O)Nc3cccc(C)c3C)nc2s1`, with 8.3% (inactive). Same read-out and setting: to `Cc1cc(/C=N/Nc2ccc([N+](=O)[O-])cn2)c(C)n1-c1cccc(C(=O)O)c1` belongs 50.3% (active); to `CCOC(=O)c1ccc(NC(=O)c2ccc(NC(=O)C3CCCO3)cc2)cc1` (stereo unspecified), -0.4% (inactive); to `CCn1nnnc1SCC(=O)Nc1ccc(N(C)C)cc1`, 1.4% (inactive). Turning to `COc1ccccc1NC(=O)c1cc(N2C(=O)C3C4CCC(C4)C3C2=O)ccc1Cl` (stereo unspecified), the inhibition (at 35 µM) is 1.6% (inactive).

With `CCC(CC)C(=O)N1CCN(c2cccc(C)c2C)CC1`, the inhibition (at 35 µM) is -1.2% (inactive).
